# Where “and” joins values, the source holds several entries; their conditions need not be identical. Equal entries are not always repeated. Calls of active or inactive are those of the source. Unless noted, no rule for the calls is given here.
# Columns and labels:
# [1] = P. berghei load reduction in hepatocytes – cell-based, HepG2, luciferase luminescence, HepG2 viability, primary screen (AID 624349; in the data active = parasite load remaining mostly below about 12%, no sharp cut-off; inactive = mostly above about 10%;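 also: 100% = mean of DMSO negative control wells on the same plate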); conditions: P. berghei liver stage in HepG2, luciferase luminescence, concentration not given here; parasite load remaining: stronger effect = lower value; viability: measured here: HepG2 viability without parasites
# [2] = signal quenchers or enhancers, Cy5 substrate/SSB – biochemical, NIH Clinical Collection, E. coli SSB, artefact control for HCV NS3 helicase inhibitor project (AID 743268); conditions: Cy5-oligo bound E. coli SSB, fluorescence interference
# [3] = tested on: Hepatitis C virus NS3 helicase; test: blockers of NS3h binding to DNA – biochemical, fluorescence polarization, NIH Clinical Collection, primary screen (AID 743270); conditions: NS3 helicase binding to Cy5-dT15 DNA, stronger effect = higher value, concentration not given here
# [4] = target: Single-stranded DNA-binding protein (Escherichia coli (strain K12)) (UniProt P0AGE0); test: SSB-ssDNA binding inhibitors – biochemical, fluorescence polarization, NIH Clinical Collection, counter-screen for HCV NS3 helicase inhibitor project (AID 743271; in the data active = inhibition above about 28%); conditions: E. coli SSB-DNA binding, stronger effect = higher value, concentration not given here
# [5] = compounds distorting NS3 helicase fluorescence signal – biochemical, NIH Clinical Collection, artefact control for HCV NS3 helicase inhibitor project (AID 743272); conditions: fluorescence interference counterscreen, HCV NS3 helicase assay; stronger effect = lower value;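 also: HCV NS3 helicase with a Cy5 labelled single stranded DNA probe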
# [6] = tested on: Neuropilin-2 / VEGF-C interaction (human); test: small molecules blocking Neuropilin-2/VEGF-C interaction – biochemical, microplate binding format, z-score (AID 743281); conditions: microplate NRP2/VEGF-C binding assay; stronger effect = lower value
# [7] = Wnt pathway potentiators raising nuclear beta-catenin – imaging, WNT3A-conditioned medium, mouse C2C12, NPC library, primary screen (AID 1117326; in the data active = nuclear beta-catenin stimulation mostly above about 4.2%, no sharp cut-off; inactive = mostly below about 10%); conditions: stronger effect = higher value
# [8] = stimulators of insulin release from INS-1E, primary screen, cell-based, 5 mM glucose, NPC library (AID 1117329;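 active = compound raises insulin release from rat beta cells at 5 mM glucose, no numeric limit stated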); conditions: rat INS-1E insulin secretion, at 10 µM, stronger effect = higher value
# [9] = growth inhibition of GSK3B-pretreated HCT116 cells – cell-based, CellTiter-Glo, 0.2 to 20 µM (AID 1117336;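 active = compounds lowering colon cancer cell viability after pretreatment blocking the GSK3B kinase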); conditions: HCT116 viability after GSK3B inhibitor, at 20 µM, stronger effect = higher value
# [10] = inhibition of endothelial tube formation, primary screen, imaging, VEGF stimulated, CD31 staining, tube area, NPC library (AID 1117340;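 active = compound that reduces growth-factor-driven endothelial tube area in a mixed cell culture, no cutoff stated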); conditions: VEGF-stimulated ADSC/ECFC co-culture, at 10 µM, stronger effect = higher value
# [11] = GLP1 release stimulators, primary, NCI-H716, NPC library (AID 1117341;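 active = compound raises GLP1 secretion from the human gut endocrine cells, with no numeric limit stated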); conditions: NCI-H716 cells, at 10 µM, stronger effect = higher value
# [12] = HCT116 colon cancer cell growth inhibition, primary screen, CellTiter-Glo luminescence, NPC library (AID 1117342;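 active = compounds that lower survival of HCT116 colon cancer cells in the luminescence readout, no numeric limit stated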); conditions: at 20 µM (top of the series)
# [13] = reduced SW480 viability measured with CellTiter-Glo, NPC library, primary (AID 1117343;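 active = compounds that lower viability of the colon cancer cells in the luminescence readout, with no numeric limit stated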); conditions: CellTiter-Glo luminescence; at 20 µM (top of the series)
# [14] = NPC library primary testing for decreased DLD-1 cell viability via CellTiter-Glo (AID 1117346;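 active = compounds that lower survival of DLD-1 colon cancer cells in the luminescence readout, no cutoff given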); conditions: DLD-1 viability, CellTiter-Glo luminescence; at 20 µM (top of the series)
# [15] = tested on: Hepatitis C virus NS3 helicase; test: blockers of NS3h binding to ssDNA – biochemical, fluorescence polarization, LOPAC1280 library, primary screen (AID 687035; in the data active = inhibition above about 37%); conditions: Purified HCV NS3 helicase, Cy5-dT15 ssDNA binding fluorescence polarization; stronger effect = higher value; concentration not given here
# [16] = compounds altering Cy5-DNA-NS3h complex signal – biochemical, LOPAC1280, artefact control for HCV NS3 helicase inhibitor project (AID 687037); conditions: Cy5-DNA-NS3h complex fluorescence interference counterscreen
# [17] = liver-stage malaria parasite load reduction – cell-based, known kinase inhibitor set, luminescence, hepatoma host viability (AID 624392); conditions: Plasmodium liver stage in hepatoma cells, luciferase luminescence, concentration not given here; liver cell % of control: measured here: host liver cell viability; parasite % of control: stronger effect = lower value;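 also: infected cells incubated roughly two days before readout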
Structure (SMILES),parasite load remaining [1],viability [1],fluorescence ratio [2],inhibition [3],inhibition [4],fluorescence ratio [5],z-score [6],nuclear beta-catenin stimulation ([7]; at 10 µM),"nuclear beta-catenin stimulation ([7]; stimulation, at 2 µM) [%]",insulin secretion stimulation [8],viability decrease [9],tube area decrease [10],GLP1 secretion stimulation [11],inhibition of viability [12],viability decrease (inhibition) [13],viability decrease (inhibition) [14],inhibition [15],fluorescence ratio (interference) [16],liver cell % of control [17],parasite % of control [17]
CN(C/C=C/C#CC(C)(C)C)Cc1cccc2ccccc12,40.7% (inactive) and 65.8% (inactive) and 43.2% (inactive),99.2% and 68.9% and 104%,1.06 (inactive),1.19% (inactive),4.52% (inactive),1 (inactive),0.0743 (inactive),5.3% (inactive),2.6,3.2% (inactive),84.2% (active),5.2% (inactive),-3.9% (inactive),82.6% (active),121% (active),70.1% (active),–,–,–,–
COC(=O)C1=C(C)NC(C)=C(C(=O)O[C@@H]2CCCN(Cc3ccccc3)C2)[C@@H]1c1cccc([N+](=O)[O-])c1,10.8% (inactive),55.9%,0.96 (inactive),3.56% (inactive),5.29% (inactive),0.94 (inactive),1.67 (inactive),8.2% (inactive),5.8,1.9% (inactive),110% (active),52.9% (active),-0.5% (inactive),109% (active),131% (active),101% (active),–,–,–,–
O=C1Nc2ccc(Cl)cc2[C@@](C#CC2CC2)(C(F)(F)F)O1,46.6% (inactive) and 8.97% (inactive),69% and 64.5%,0.99 (inactive),5.15% (inactive),6.06% (inactive),0.99 (inactive),0.939 (inactive),-0.8% (inactive),3.6,11.3% (inactive),86.5% (active),-16% (inactive),21% (active),87.9% (active),114% (active),49.4% (inactive),–,–,–,–
CNS(=O)(=O)Cc1ccc2[nH]cc(CCN(C)C)c2c1,108% (inactive) and 29.1% (inactive),93.1% and 65.5%,1.05 (inactive),5.94% (inactive),6.06% (inactive),1.03 (inactive),0.0332 (inactive),0.9% (inactive),0.4,0.3% (inactive),-2.3% (inactive),15.1% (inactive),1.4% (inactive),-2.93% (inactive),66.2% (active),-3.8% (inactive),–,–,–,–
CC(C)(C)C(O)/C=C/c1ccc2c(c1)OCO2 (centres undefined),76% (inactive),68%,0.94 (inactive),-4.59% (inactive),-2.76% (inactive),0.88 (inactive),-0.389 (inactive),0% (inactive),1.5,-1.1% (inactive),-4.45% (inactive),-6.4% (inactive),1.9% (inactive),11.7% (inactive),-0.9% (inactive),-1.3% (inactive),–,–,–,–
CCN(CC)CCNC(=O)c1cc(Cl)c(N)cc1OC,–,–,1.01 (inactive),-3.18% (inactive),-0.48% (inactive),0.98 (inactive),–,0.2% (inactive),-1.4,3.1% (inactive),-11.3% (inactive),12.6% (inactive),0.3% (inactive),-2.1% (inactive),-17.7% (inactive),6% (inactive),-4% (inactive),1 (inactive),–,–
COc1cc2c(N3CCN(C(=O)Nc4ccc(OC(C)C)cc4)CC3)ncnc2cc1OCCCN1CCCCC1,–,–,–,–,–,–,–,1.7% (inactive),-1.8,7% (inactive),75.1% (active),11% (inactive),11.5% (inactive),93.9% (active),38.5% (inactive),10.1% (inactive),–,–,61.6% and 84.6% and 95.9%,32.5% (inactive) and 57.6% (inactive) and 55.2% (inactive)
COc1ccccc1OCC(O)CN1CCN(CC(=O)Nc2c(C)cccc2C)CC1 (centres undefined),–,–,1.02 (inactive),-3.56% (inactive),-4.72% (inactive),0.9 (inactive),0.514 (inactive),2.5% (inactive),1.4,0.8% (inactive),-14.5% (inactive),0.2% (inactive),2.2% (inactive),9.23% (inactive),-16.2% (inactive),-14.6% (inactive),-7% (inactive),0.9 (inactive),–,–
CCOC(=O)C1=C(C)NC(C)=C(C(=O)OC)C1c1cccc(Cl)c1Cl (centres undefined),–,–,–,–,–,–,–,35.8% (inactive),7.4,3.1% (inactive),113% (active),58.1% (active),5.3% (inactive),110% (active),139% (active),95.6% (active),-1% (inactive),1 (inactive),–,–
COc1cc2nc(N3CCN(C(=O)C4CCCO4)CC3)nc(N)c2cc1OC (centres undefined),–,–,0.99 (inactive) and 1.03 (inactive),0.4% (inactive) and -6.82% (inactive),-3.18% (inactive) and 1.05% (inactive),0.95 (inactive) and 1.02 (inactive),-0.533 (inactive),0.8% (inactive),1.4,0.35% (inactive),7.5% (inactive),9.3% (inactive),1.3% (inactive),-9.1% (inactive),-2.8% (inactive),5.5% (inactive),-3% (inactive),1 (inactive),–,–

# — PubChem BioAssay
